Out of some 55,000 […] screened, about 2,600 (4.7%) were called active. Cut-off read from the data, not from the text of the source: active = GI50 up to about 1.1 µM and inactive = higher. Not all results are given here. Entries with a potency or affinity are not part of this list.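 Each compound was tested at five concentrations against cells in 96-well plates for 48 hours. GI50: concentration for 50% inhibition of growth.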
Each substance was assayed on OVCAR-4 (assay: NCI tumour cell line growth inhibition, 48 h).

Substance | GI50
[Bis(aminomethyl)tetramethylenesilane]dichloropaltinum(II), CHEMBL2146205 | 59.8 µM
[Bis(aminomethyl)tetramethylenesilane]tetrachloropaltinum(IV), CHEMBL2146189 | 19 µM
CISPLATIN, CHEMBL11359 | 1.49 µM
[Bis(aminomethyl)pentamethylenesilane]dichloropaltinum(II), CHEMBL2146202 | 5.46 µM
cis-Bis[[(trimethylsilyl)methyl]amino]tetrachloroplatinum(IV), CHEMBL2146191 | 5.53 µM
[Bis(aminomethyl)pentamethylenesilane]tetrachloropaltinum(IV), CHEMBL2146204 | 18.6 µM
[Bis(aminomethyl)dimethylsilane]tetrachloroplatinum(IV), CHEMBL2146190 | 18.8 µM
[Bis(aminomethyl)dimethylsilane]dichloroplatinum (II), CHEMBL2146201 | 45.8 µM
[Bis(aminomethyl)ethylmethylsilane]tetrachloroplatinum(IV), CHEMBL2146192 | 10 µM
mu-(1,7-nanodiamine-N,N')bis-(cis-aminedichloroplatimum (II)), CHEMBL2146215 | 40.8 µM
[Bis(aminomethyl)diethylsilane]tetrachloroplatinum(IV), CHEMBL2146203 | 14.7 µM

From ChEMBL document CHEMBL1201862, “PubChem BioAssay data set” (2004)
